Most compounds without a hit are left out; they make up all but 1.3% or so of the library.
gsp ag – activates gsp, the McCune-Albright syndrome mutation; gsp mutant cells, cAMP HTRF, 30 min; Potency, µM (highest dose often 76.9 µM), without a hit: at the highest dose activation (cAMP increase), most hits filed as activators; hit rate 0.13% among 340,000; AID 624287; active = well fitted activation curve with a large enough effect; inconclusive = small, poorly fitted or top-dose-only effect, or another doubt; inactive = no such curve, though single readings can be large or run the other way; cell line not stated here;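 also: phosphodiesterase inhibitor Ro 20-1724 added with compounds to block cAMP breakdown; potency is read from the fitted curve at half-maximal effect; nearly all actives have a fitted effect of over 60% in size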
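Cells stably selected in G418 were plated at 2000/well, grown 16-24 hr, then given compounds in DMSO with the PDE inhibitor […] (300 uM solution added) for 30 min at 37C; cAMP was read by HTRF.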
RXFP1 agonist – activates the human relaxin receptor RXFP1; Q9HBX9; HEK293T-RXFP1 cAMP TR-FRET, 30 min; response scale: percent of porcine relaxin response, buffer zero; Potency, µM (top dose mostly 57.5 µM), for the others: top-dose activation, usual class: activators; hit rate 0.3% among 370,000; AID 2676; active = well fitted activation curve with a large enough effect; inconclusive = small, poorly fitted or top-dose-only effect; also: potency is read from the fitted curve at half-maximal effect; % is scaled to controls: 0 for no effect and ±100 for the full control effect; nearly all actives have a fitted effect of over 60% in size
Target sequence (Q9HBX9 whole entry, looked up): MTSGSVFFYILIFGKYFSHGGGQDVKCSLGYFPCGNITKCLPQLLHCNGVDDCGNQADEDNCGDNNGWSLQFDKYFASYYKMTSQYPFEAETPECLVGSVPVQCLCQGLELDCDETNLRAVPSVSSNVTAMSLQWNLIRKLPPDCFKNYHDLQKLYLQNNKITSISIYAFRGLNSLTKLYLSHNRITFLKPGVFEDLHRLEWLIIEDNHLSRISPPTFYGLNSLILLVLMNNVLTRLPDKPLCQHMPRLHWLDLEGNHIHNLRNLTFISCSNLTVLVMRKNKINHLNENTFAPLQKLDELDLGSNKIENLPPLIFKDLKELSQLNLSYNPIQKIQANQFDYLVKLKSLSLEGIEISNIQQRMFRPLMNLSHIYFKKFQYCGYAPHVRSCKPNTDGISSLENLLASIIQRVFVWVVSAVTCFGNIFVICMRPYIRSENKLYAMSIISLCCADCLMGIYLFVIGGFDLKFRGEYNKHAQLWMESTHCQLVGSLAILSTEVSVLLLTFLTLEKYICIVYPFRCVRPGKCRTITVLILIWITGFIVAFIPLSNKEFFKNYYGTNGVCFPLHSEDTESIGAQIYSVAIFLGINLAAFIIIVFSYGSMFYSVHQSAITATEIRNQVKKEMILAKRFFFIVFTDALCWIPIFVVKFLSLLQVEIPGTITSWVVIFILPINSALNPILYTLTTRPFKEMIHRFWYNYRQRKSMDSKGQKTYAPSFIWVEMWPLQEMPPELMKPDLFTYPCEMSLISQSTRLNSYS
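cAMP rise read by TR-FRET after 30 min, 37C compound exposure (up to 58 uM) in RXFP1-transfected HEK293 cells with Ro 20174 present. EC50 from Hill-equation fits, with 29 nM porcine relaxin as 100% and buffer as basal.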
pAkt inh – Akt phosphorylation inhibition; Neuro2A IGF-stimulated pAkt S473 HTRF, 20 min; hits give low values; activity change, % for hits at 50 µM; hit rate 0.32% among 360,000; in the data active = activity change below about -80%; inconclusive = mostly about -51% to -80%; also: % is scaled to controls: 0 for no effect and ±100 for the full control effect
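Neuro2A cells in DMEM with 0.5% FBS, overnight at 37 deg C, given compound at single 50 µM final, then IGF (6 nM final) for 20 min at 37 deg C. Lysed; phospho-Akt Ser473 by HTRF after 24 h, 665/615 ratio.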
RXFP1 antagonist – antagonists of human relaxin receptor RXFP1; Q9HBX9; HEK293-RXFP1, relaxin-stimulated cAMP HTRF, 30 min; hits give low values; activity change, negative = inhibition, % at 57.5 µM; hit rate 0.59% among 350,000; AID 1259400;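 active = activity change of -60% or lower, but not beyond a set lower limit; inconclusive = change between -60% and -40%, or beyond the set limit; inactive = change above -40%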; also: % is scaled to controls: 0 for no effect and ±100 for the full control effect
gsp antag – antagonizes gsp, the McCune-Albright syndrome mutation | hit rate 0.4% among 340,000 | Potency, µM (doses to about 76.9 µM), inactives show top-dose activity change, negative = inhibition, hits mostly inhibitors | gsp-mutant cells, cAMP HTRF, 30 min; calls by dose curve; cell line not stated here;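 also: intracellular cAMP measured with PDE inhibitor Ro 20-1724 present during compound exposure; potency is read from the fitted curve at half-maximal effect; % is scaled to controls: 0 for no effect and ±100 for the full control effect; nearly all actives have a fitted effect of over 65% in size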
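Measurement of cellular cAMP by homogeneous time-resolved fluorescence following a 30 min compound exposure at 37C. The PDE inhibitor […] was present throughout; the assay buffer was DPBS with 0.05% BSA and 0.005% Tween 20.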
* hit, by the source's call; i = inactive; ? = inconclusive; / = no result given; ! = not active in a repeat; [ ] = another dose, or the depositor's remark.

SMILES | gsp ag | RXFP1 agonist | pAkt inh | RXFP1 antagonist | gsp antag
CCCCCCOc1ccc(C2C(=O)N(C3CCCCC3)CC(=O)N2CCC)cc1 (stereo not given) | / | 0% | / | -69* | /
CCCSCCCNC(=O)C1CCN(C(=O)c2cnn(-c3ccccc3)c2-n2cccc2)CC1 | / | -2% | / | / | /
CCOC(=O)c1cnc(-n2nc(C)cc2C)nc1Nc1ccc(O)cc1 | 2% | 0% | i | 6 | 11µM*
O=C(Nc1ccc(Nc2ccccc2)cc1)c1ccco1 | 15% | -2% | i | -81* | -14%
COc1ccc(C(=O)Nc2nc3n(n2)C(c2ccc(Cl)cc2)C=C(c2ccccc2)N3)cc1OC (stereo not given) | / | 20µM* | / | -10 | /
COc1ccc(-c2nc(NC(=O)c3ccc(OCC(=O)N4CCOCC4)c(OC)c3)sc2C)cc1 | -16% | -1% | i | -2 | 35µM*
O=C(CN1C(=O)S/C(=C\c2cc(Cl)c(O)c(Cl)c2)C1=O)Nc1ccccc1 | -32% | 0% | i | -27 | 40µM*
Cc1cc(C(=O)COC(=O)Cn2cnc3c2c(=O)n(C)c(=O)n3C)c(C)n1C | 4µM* | ? | i | 2 | 22%
COc1ccc2c(c1)CCc1c(C(=O)N3CCCc4ccccc43)noc1-2 | -5% | -1% | / | -20 | 40µM*
Cc1[nH]n(-c2ccc([N+](=O)[O-])cc2)c(=O)c1C=NCCN1CCN(C(=O)c2ccc(F)cc2)CC1 | -3% | 3% | i | -2 | 1%
CC(C)OCCCNC(=O)CN1C(=O)c2ccccc2Sc2ncccc21 | / | 6% | / | / | /
COc1cccc(OC(=O)CSc2nnc(-c3ccc4c(c3)OCO4)o2)c1 | / | -4% | / | 3 | /
CC(C)C(=O)N1CCC2(CC1)Oc1ccc(F)cc1C(=O)C21CC(c2cccnc2)=NO1 (stereo not given) | / | 0% | / | / | /
CC(=C(CCOC(=O)C(C)C)SSC(CCOC(=O)C(C)C)=C(C)N(C=O)Cc1cnc(C)nc1N)N(C=O)Cc1cnc(C)nc1N | / | / | / | -10 | /
CCOc1ccc2nc(NC(=O)C3(C)CC3(Br)Br)sc2c1 (stereo not given) | 4% | / | i | -84* | ?
CC(C)Cn1c(SCC(=O)NC(=O)NC2CCCC2)nc2ccccc21 | -23% | 1% | i | -66* | ?
CCOC(=O)C1CCCN(CC(=O)N2CCCc3c2c(=O)oc2ccc(OCc4ccccc4)cc32)C1 (stereo not given) | / | 1% | / | / | /
Cc1cc(-c2n[nH]c(=S)o2)c(C)n1-c1ccccc1 | 0% | 0% | i | -30 | -12%
CCN(CC)c1ccc(C(=O)Nc2cccc(F)c2)cc1 | -59% | 0% | -115%* | -9 | -10%
O=C1C2=C(Nc3ccccc3SC2c2ccco2)c2ccccc21 (stereo not given) | -27% | 0% | -114%* | -27 | -4%
COc1ccc(Cn2c(O)cc(=O)[nH]c2=O)cc1 | -4% | -2% | i | 4 | -11%
CCc1noc(C)c1C(=O)Nc1nc(-c2ccc(F)cc2)c(C)s1 | 33% | 0% | i | -16 | -24%
COc1cc(NC(=O)c2cc3c(=O)oc4ccc(C)cc4c3s2)cc(OC)c1OC | / | -1% | / | / | /
COc1cc(NC(=O)C(C)Oc2ccccc2)ccc1NC(=O)COc1ccccc1 (stereo not given) | -24% | 0% | i | -7 | 40µM*
O=C(Nc1ccc(N2CCN(C(=O)c3ccccc3)CC2)c(Cl)c1)c1ccc(Br)o1 | -48% | 0% | -86%* | -12 | ?
SMILES | gsp ag | RXFP1 agonist | pAkt inh | RXFP1 antagonist | gsp antag
CCC(=O)Nc1ccc(N2CCN(C(=O)c3cccs3)CC2)cc1 | 3% | 1% | i | 2 | -21%
O=C1COc2ccc(C(=O)COC(=O)c3ccccn3)cc2N1 | -6%[15.4 µM] | 0% | i | -9 | 8%
CCN(CC)S(=O)(=O)c1ccc(C(=O)Nc2nnc(NC(=S)Nc3ccccc3)s2)cc1 | -6%[15.4 µM] | 0% | i | -85* | -5%
OCCNc1ncnc2ccc(Br)cc12 | 28% | 5% | i | -5 | 4%
O=C(OCN1C(=O)c2ccccc2C1=O)c1cc(S(=O)(=O)N2CCOCC2)ccc1F | 3.2µM* | ? | i | 9 | -1%
COc1cc(/C=N/NC(=O)Cn2cnc3c2c(=O)n(C)c(=O)n3C)ccc1O | 22µM* | 16µM* | i | 41 | 7%
COc1ccc(-n2cc(-c3ccccc3)c3c(=O)[nH]cnc32)cc1 | -8%[15.4 µM] | 1% | i | -15 | -17%
CCc1c(C)sc2c1CCN(C(=O)Nc1cc(Cl)c(OC)cc1OC)C2c1ccccc1 (stereo not given) | / | -3% | / | -6 | /
O=C(COc1ccccc1O)Nc1ccc(Cl)cc1 | 18% | -3% | i | 5 | 35µM*
Cc1nnc(SCC(=O)N2CCOCC2)c2ccccc12 | 27% | 4% | -115%* | -7 | 14%
C=C1c2cccc(O)c2C(O)=C2C(=O)[C@]3(O)C(O)=C(C(N)=O)C(=O)[C@@H](N(C)C)[C@@H]3[C@@H](O)[C@H]12 | / | -1% | i | -70* | 2%
CN1C(=O)/C(=C\C(=O)c2cccs2)c2ccccc21 | 34%[15.4 µM] | 2% | i | -98* | -2%
N#Cc1c(N)[nH]c(=S)c(C#N)c1-c1ccccc1 | 20µM* | 30% | i | 34 | 20%
CN(c1ccccc1)S(=O)(=O)c1ccc2c(c1)oc(=O)n2C | -51% | -1% | i | 4 | 6%
COc1ccc(C(C[N+](=O)[O-])c2c(C)[nH]n(-c3ccccc3)c2=O)cc1 (stereo not given) | -9% | 1% | i | -13 | 9%
O=C(CNC(=O)c1ccccc1)OCc1cc(=O)n2cc(Br)ccc2n1 | 5.6µM* | ? | i | 9 | 8%
CCC(C(=O)OCC(=O)Nc1cc(C)ccc1OC)c1ccccc1 (stereo not given) | -33% | 1% | i | 11 | -3%
Cc1ccc(C(=O)C2=C(O)C(=O)N(CCCn3ccnc3)C2c2ccc(OC(C)C)cc2)o1 (stereo not given) | ? | 16µM* | i | 20 | 23%
COc1ccc(C(=O)NCc2nnnn2-c2ccc(C)c(C)c2)cc1 | / | 11% | / | -2 | /
COC(=O)c1sccc1NC(=O)c1cc(-c2ccc(C)cc2C)nc2ccccc12 | 4% | 3% | -117%* | -5 | 3%[15.4 µM]
CCCN(CCC)C(=O)c1nn(C)c2c1CSc1ccc(C)cc1-2 | / | 1% | / | -9 | /
OC[C@@H](O)[C@H](O)[C@H](O)[C@@H](O)CO | / | / | / | -20 | /
Cc1ccc(C)c(CSc2nnc([C@@H]3CCCN3)o2)c1 | 15% | 0% | i | 11 | 5%
